The source of these data is PubChem BioAssay (EPA / NIEHS).

“And” between values parts separate entries of the source, which are not always exact repeats. Equal entries are not always repeated. More than one record can exist for a structure, and the calls need not agree. The source made the active and inactive calls. The calls were made as follows: active = hit-call score of the fitted dose curve at least 0.9, where 1 is the maximum; inactive = score below 0.9.

The nature of assay [1]: ATG_PXRE_CIS: Attagene CIS-FACTORIAL HepG2 Assay for human Pregnane X Receptor Element (PXRE) (AID 2282957). As to conditions: HepG2 Attagene CIS-FACTORIAL PXRE reporter, mRNA; actives raise or lower the signal. Summed up:
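Cells: HepG2, transiently transfected reporter units under cis promoter control. Exposure: 24 h. Detection: reporter mRNA via RT-PCR/CE fluorescence; bidirectional fitting, DMSO-referenced.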

A short description of assay [2]: ATG_PPRE_CIS: Attagene CIS-FACTORIAL HepG2 Assay for human Peroxisome Proliferator-activated Response Element (PPRE) (AID 2282958). The conditions noted are these: HepG2 PPRE cis-element reporter, Attagene transcription factor profiling; actives raise or lower the signal. Summed up:
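HepG2 cells are transiently transfected with multiplexed cis-promoter reporter units to report endogenous PPAR activity. After 24 h dosing, reporter mRNA is read by RT-PCR and capillary electrophoresis. Fitting is bidirectional against DMSO.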

Assay [3] is described as follows: ATG_RORE_CIS: Attagene CIS-FACTORIAL HepG2 Assay for human RAR-related Orphan Receptor Element (RORE) (AID 2282959). As to conditions: HepG2 Attagene cis-factorial RORE reporter, mRNA; actives raise or lower the signal. Summed up: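 HepG2 cells carrying transiently transfected cis-regulated reporter units; RORE-driven reporter mRNA quantified 24 h post-dosing by RT-PCR, 6-FAM primer extension, HpaI digestion and capillary electrophoresis. Bidirectional fit versus DMSO.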

Assay [4] in a line: ATG_Sox_CIS: Attagene CIS-FACTORIAL HepG2 Assay for human SRY-box transcription factor (SOX) (AID 2282960). As to conditions: HepG2 Attagene cis-factorial SOX reporter, mRNA; actives raise or lower the signal. A digest of the protocol: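 HepG2 cells transiently transfected with multiple cis-regulated reporter units, then dosed for 24 h. Reporter mRNA quantified by RT-PCR, fluorescent labelling, HpaI digestion and capillary electrophoresis; bidirectional fit versus DMSO.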

Assay [5] concerns the target Transcription factor Sp1 (Homo sapiens) (UniProt P08047). As to the kind of experiment: ATG_Sp1_CIS: Attagene CIS-FACTORIAL HepG2 Assay for human Specificity Protein 1 (Sp1) (AID 2282961). As to conditions: HepG2 Sp1 cis-reporter transcription, actives raise or lower the signal. Summed up:
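HepG2 cells transiently transfected with multiplexed cis-regulated reporter constructs, chemical exposure 24 h. Reporter mRNA quantified by RT-PCR with capillary electrophoresis; bidirectional fit relative to DMSO.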

A short description of assay [6]: ATG_SREBP_CIS: Attagene CIS-FACTORIAL HepG2 Assay for human Sterol Regulatory Element Binding (SREBP) (AID 2282962). The conditions noted are these: HepG2 Attagene cis-factorial SREBP reporter, mRNA; actives raise or lower the signal. A digest of the protocol: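 Twenty-four hours after chemical dosing of transfected HepG2 cultures, reporter RNA was converted to cDNA, amplified, end-labelled with 6-FAM and resolved by capillary electrophoresis. Responses were fitted relative to DMSO.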

Assay [7] has as its target Signal transducer and activator of transcription 3 (Homo sapiens) (UniProt P40763). As to the kind of experiment: ATG_STAT3_CIS: Attagene CIS-FACTORIAL HepG2 Assay for human Signal Transducer and Activator of Transcription 3 (STAT3) (AID 2282963). The conditions noted are these: HepG2, Attagene cis-factorial STAT3 reporter transcription; actives raise or lower the signal. A digest of the protocol: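 Endogenous STAT3-responsive cis-element activity was read in transiently transfected HepG2 cells after 24 h treatment. Reporter transcripts were quantified via RT-PCR and capillary electrophoresis, with DMSO as negative control and bidirectional curve fitting.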

Assay [8] is described as follows: ATG_TA_CIS: Attagene CIS-FACTORIAL HepG2 Assay for human TA Basal Promoter (AID 2282964). The conditions noted are these: HepG2 Attagene CIS-factorial TA basal promoter reporter; actives raise or lower the signal. A digest of the protocol:
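Background-control readout: TA basal promoter reporter mRNA, fitted in both directions relative to DMSO. Measured by RT-PCR and capillary electrophoresis 24 hours after treating HepG2 human liver cells transiently carrying multiplexed cis-regulated reporter constructs.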

A short description of assay [9]: ATG_TCF_b_cat_CIS: Attagene CIS-FACTORIAL HepG2 Assay for human T-Cell-Factor with beta-catenin (TCF/b-cat) (AID 2282965). As to conditions: HepG2 TCF/beta-catenin cis-reporter transcription, actives raise or lower the signal. A digest of the protocol:
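Endogenous transcription factor activity is captured through cis-promoter reporter constructs transiently introduced into human HepG2 liver cells. Induced reporter mRNA is measured after 24 h and fitted bidirectionally relative to DMSO.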

A short description of assay [10]: ATG_TAL_CIS: Attagene CIS-FACTORIAL HepG2 Assay for human TAL Basal Promoter (AID 2282966).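 Also: background control endpoint measuring basal TAL promoter reporter mRNA not a specific factor.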 As to conditions: HepG2 Attagene cis-factorial TAL promoter reporter; actives raise or lower the signal. A digest of the protocol:
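RT-PCR plus capillary electrophoresis quantifies reporter mRNA induction in transiently transfected HepG2 cells after 24 h chemical treatment. DMSO serves as negative control and baseline for bidirectional fitting.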

Transcription factor Sp1 (Homo sapiens), sequence (P08047 whole entry, looked up): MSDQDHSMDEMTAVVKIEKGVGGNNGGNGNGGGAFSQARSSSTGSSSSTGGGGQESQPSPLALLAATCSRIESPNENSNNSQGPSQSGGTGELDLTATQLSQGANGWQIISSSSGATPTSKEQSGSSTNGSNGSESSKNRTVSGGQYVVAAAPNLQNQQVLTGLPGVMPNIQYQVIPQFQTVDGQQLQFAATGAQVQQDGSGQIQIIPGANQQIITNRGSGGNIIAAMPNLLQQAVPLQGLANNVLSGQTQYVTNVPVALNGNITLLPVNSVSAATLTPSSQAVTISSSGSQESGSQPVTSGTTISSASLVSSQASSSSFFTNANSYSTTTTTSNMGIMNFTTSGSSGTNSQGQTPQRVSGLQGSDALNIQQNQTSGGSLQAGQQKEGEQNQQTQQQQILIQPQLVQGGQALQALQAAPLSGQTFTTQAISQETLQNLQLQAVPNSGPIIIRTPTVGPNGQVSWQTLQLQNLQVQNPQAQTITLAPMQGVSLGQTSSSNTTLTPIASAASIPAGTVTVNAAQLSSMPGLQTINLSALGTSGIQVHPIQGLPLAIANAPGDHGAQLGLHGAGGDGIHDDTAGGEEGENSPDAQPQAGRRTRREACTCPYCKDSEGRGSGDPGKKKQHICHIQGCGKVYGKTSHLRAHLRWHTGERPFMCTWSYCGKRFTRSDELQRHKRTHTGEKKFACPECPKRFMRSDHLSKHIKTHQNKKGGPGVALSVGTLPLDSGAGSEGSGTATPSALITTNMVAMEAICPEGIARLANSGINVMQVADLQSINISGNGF
Signal transducer and activator of transcription 3 (Homo sapiens), sequence (P40763 whole entry, looked up): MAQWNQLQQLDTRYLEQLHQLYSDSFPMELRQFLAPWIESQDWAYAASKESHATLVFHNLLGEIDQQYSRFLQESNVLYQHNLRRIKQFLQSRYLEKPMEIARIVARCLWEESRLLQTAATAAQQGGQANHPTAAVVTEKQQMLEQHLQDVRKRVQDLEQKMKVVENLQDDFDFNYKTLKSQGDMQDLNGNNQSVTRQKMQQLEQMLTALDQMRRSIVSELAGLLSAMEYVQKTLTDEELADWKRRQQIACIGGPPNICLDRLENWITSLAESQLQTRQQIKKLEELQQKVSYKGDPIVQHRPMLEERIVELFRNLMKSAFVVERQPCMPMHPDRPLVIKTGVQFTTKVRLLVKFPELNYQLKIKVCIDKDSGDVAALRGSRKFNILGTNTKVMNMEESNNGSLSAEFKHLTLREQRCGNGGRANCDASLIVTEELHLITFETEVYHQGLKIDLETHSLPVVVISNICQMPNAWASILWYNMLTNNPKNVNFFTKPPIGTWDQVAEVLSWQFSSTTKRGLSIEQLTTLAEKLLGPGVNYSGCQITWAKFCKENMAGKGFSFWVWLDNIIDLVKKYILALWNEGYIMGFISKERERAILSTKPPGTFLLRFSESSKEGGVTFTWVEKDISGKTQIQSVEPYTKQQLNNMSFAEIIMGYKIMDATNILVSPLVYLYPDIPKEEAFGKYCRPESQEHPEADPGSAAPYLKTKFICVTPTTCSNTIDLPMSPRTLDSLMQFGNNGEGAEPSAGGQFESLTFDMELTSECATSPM

As for `CCCCOCCOCCOCc1cc2c(cc1CCC)OCO2`, in assay [1], the AC50 – broadly, the concentration at which the activity in the assay is half-maximal – was 2.21 µM (active). In addition, the outcome in assay [2], in [3], in assay [4], in assay [5], in assay [6] and in [7] was inactive. Further, the molecule was called inactive in assay [8], in [9] and in assay [10].

Regarding `C#C[C@]1(O)CC[C@H]2[C@@H]3CCC4=CC(=O)CC[C@@H]4[C@H]3CC[C@@]21CC`, the AC50 in [1] was 5.07 µM (active) [middle of 5 runs]. The molecule was called inactive in assay [2], in assay [3], in assay [4], in assay [5], in assay [6] and in assay [7]. The molecule was classed as inactive in assay [8], in assay [9] and in assay [10].

With `C#CCOC(=O)[C@@H](C)Oc1ccc(Oc2ncc(Cl)cc2F)cc1`, the AC50 in [1] was 19.1 µM (active); in [2], 18 µM (active). The molecule was classed as inactive in assay [3], in assay [4], in assay [5], in assay [6], in assay [7] and in assay [8]. The call in assay [9] and in [10] was inactive.

Consider `CCOC(=O)NCCOc1ccc(Oc2ccccc2)cc1`, for which the AC50 is 10 µM (active) in [1], 8.06 µM (active) in assay [2] and 13.3 µM (active) in assay [3]. The outcome in assay [4], in assay [5], in assay [6], in assay [8], in assay [9] and in assay [10] was inactive.

For the molecule `COCCO`, the AC50 in assay [1] was 24.7 µM (active). The outcome in [1], in [2], in assay [3], in [4], in [5] and in [6] was inactive. The outcome in assay [7], in assay [8], in assay [9] and in assay [10] was inactive.

As for `C[C@]12CC[C@@H]3c4ccc(O)cc4C[C@@H](CCCCCCCCCS(=O)CCCC(F)(F)C(F)(F)F)[C@H]3[C@@H]1CC[C@@H]2O` (some centres not stated), the AC50 in [1] was 363 nM (active) [middle of 4 runs]. Further, the result in assay [2], in assay [3], in assay [4], in assay [5], in assay [6] and in assay [8] was inactive. Also, the call in assay [9] and in assay [10] was inactive.

In the case of `c1ccc2[nH]c(-c3cscn3)nc2c1`, the AC50 in [1] was 10 µM (active). Further, the molecule was called inactive in assay [1], in assay [2], in assay [3], in assay [4], in assay [5] and in [6]. In addition, the molecule was called inactive in [8], in [9] and in assay [10].

Turning to `O=C(c1ccc(O)cc1O)c1ccc(O)cc1O`, the result in [1], in assay [2], in [3], in [4], in [5] and in [6] was inactive. Also, the molecule was called inactive in [7], in assay [8], in [9] and in [10]. Also, the concentration at half-maximal activity (AC50) in assay [2] is 28.4 µM (active); in [9], 53.5 µM (active).

Take `CC(C)(C)[C@@H](O)[C@@H](Cc1ccc(Cl)cc1)n1cncn1`: the AC50 in assay [1] was 13.5 µM (active). For the same molecule, the molecule was classed as inactive in assay [2], in assay [3], in assay [4], in [5], in assay [6] and in assay [8]. Besides, the molecule was called inactive in assay [9] and in assay [10].

With `N#CSCSc1nc2ccccc2s1`, the AC50 in assay [1] was 3.49 µM (active); in assay [2] it was 2.81 µM (active); in assay [5], 17.8 µM (active); in assay [9], 1.99 µM (active). Further, the outcome in assay [1], in assay [2], in assay [3], in [4], in [5] and in assay [6] was inactive. For the same molecule, the call in [7], in assay [8], in assay [9] and in assay [10] was inactive.

Consider `COC(=O)c1ccccc1S(=O)(=O)NC(=O)Nc1nc(OC(F)F)cc(OC(F)F)n1`, for which the AC50 in assay [1] was 33.2 µM (active). The result in assay [2], in [3], in assay [4], in assay [5], in assay [6] and in assay [7] was inactive. In addition, the molecule was classed as inactive in assay [8], in assay [9] and in [10].

`COC(=O)CSc1cc(N=c2sc(=O)n3n2CCCC3)c(F)cc1Cl`: the AC50 in assay [1] is 9.92 µM (active); in assay [2], 10.4 µM (active). The molecule was classed as inactive in [3], in [4], in [5], in assay [6], in assay [7] and in [8]. Besides, the call in [9] and in [10] was inactive.

On to `CN(C)C(=O)Nc1ccc(Cl)c(Cl)c1`, for which the AC50 is 11.4 µM (active) and 25.4 µM (active) in [1]; 37 µM (active) in [2]; 100 µM (active) in assay [3]; 180 µM (active) in assay [5]. Moreover, the molecule was classed as inactive in assay [2], in [3], in [4], in assay [5], in [6] and in [7]. The result in assay [8], in assay [9] and in assay [10] was inactive.

As to `OB(O)O`, in assay [1], the AC50 was 81.3 µM (active). In addition, the molecule was called inactive in [2], in [3], in [4], in [5], in assay [6] and in assay [7]. The call in assay [8], in assay [9] and in [10] was inactive.
